Only some compounds are listed: those with a hit (about 1.7% of all), similar ones and a draw of the others.
CHT PAM: allosterically activates the human high affinity choline transporter. Q9GZV3. CHT-expressing cells, membrane potential dye, choline EC20; hits give high values; LV-AA mutant CHT in HEK293 cells. B-score at 10 µM. hit rate 0.49% among 310,000. AID 488977;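 active = initial fluorescence not abnormally high and integrated response B-score, plate-corrected, over 3 SD above library mean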
Target sequence (Q9GZV3 whole entry, looked up): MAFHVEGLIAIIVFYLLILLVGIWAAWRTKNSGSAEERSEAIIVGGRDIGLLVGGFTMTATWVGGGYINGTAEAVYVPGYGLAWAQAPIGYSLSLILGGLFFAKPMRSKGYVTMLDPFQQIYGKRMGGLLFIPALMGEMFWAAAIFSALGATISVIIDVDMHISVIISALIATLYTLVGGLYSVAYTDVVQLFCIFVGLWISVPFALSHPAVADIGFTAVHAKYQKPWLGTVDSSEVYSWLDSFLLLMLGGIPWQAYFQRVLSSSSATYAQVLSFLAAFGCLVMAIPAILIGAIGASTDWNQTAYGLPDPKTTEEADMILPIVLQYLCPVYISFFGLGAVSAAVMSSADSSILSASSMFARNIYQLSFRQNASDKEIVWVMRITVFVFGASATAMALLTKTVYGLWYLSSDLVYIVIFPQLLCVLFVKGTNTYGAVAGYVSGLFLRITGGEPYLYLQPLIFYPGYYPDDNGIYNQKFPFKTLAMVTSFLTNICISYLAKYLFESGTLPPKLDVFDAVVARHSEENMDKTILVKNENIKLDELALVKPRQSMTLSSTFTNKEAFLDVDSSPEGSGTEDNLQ
CHT inh: human CHT choline transport inhibition | CHT-expressing cells, membrane potential dye, choline response; hits give low values | B-score at 10 µM | hit rate 0.86% among 310,000 | AID 488975;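 active = B-score over 3 SD under the library average, and starting fluorescence ratio not unusually high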;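 also: choline stimulus applied at its EC90 after an EC20 pre-addition; B-score computed on integrated fluorescence ratio after choline addition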
TAG inh: reduces triacylglycerol accumulation in H9c2 cells | hit rate 0.66% among 230,000 | Nile Red lipid (TAG) fluorescence; cells loaded with 200 µM oleic acid | inhibition, % at 12.5 µM;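 active = pattern-corrected inhibition of lipid staining of at least 50% with the nuclear-stain viability signal not falling by more than 50%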;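 also: 0% = DMSO wells and 100% = triacsin C control wells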
MIN6 prolif: induces beta-cell replication in MIN6 cells; MIN6 cells proliferation, ATPlite luminescence, 48 h; cells starved in 0.2% serum; 100% = growth in 10% serum; AID 2380; proliferation, % at 10 µM; hit rate 0.29% among 330,000;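 active = compounds whose signal lies at least 3.5 SD above the mean of all wells on their plate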;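 also: 0% = DMSO-treated cells in low-serum medium and 100% = 10% serum control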
H9c2 TAG conf: confirmation of triacylglycerol accumulation inhibitors | shares compounds with TAG inh | H9c2 lipid accumulation, Nile Red fluorescence; cells loaded with 200 µM oleic acid | inhibition, % at 12.5 µM | hit rate 71% among 990 | AID 651629;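 active = mean inhibition across replicates of 40% or more; inactive = mean inhibition below 40%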;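 also: plate controls were DMSO only wells for no effect and Triacsin C treated wells for full effect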
* marks the source's active call; other numbers are inactive results; i = inactive; x = not tested or not shown.

SMILES	CHT PAM	CHT inh	TAG inh	MIN6 prolif	H9c2 TAG conf
Cc1ccccc1NC(=O)CSc1nc(Nc2ccccc2)nc(N2CCOCC2)n1	i	i	54*	-2	46*
Clc1cccc(-c2csc(Nc3cccnc3)n2)c1	i	i	11	-2	x
Cc1onc(-c2ccccc2Cl)c1C(=O)NCc1nnnn1-c1ccc(F)cc1	i	i	-9	-4	x
CCNc1nc(SCC(N)=O)nc2sc3c(c12)CCN(C)C3	x	x	x	-4	x
NC(Cc1ccc(C(F)(F)F)cc1)c1csc(Nc2nncc3ccccc23)n1 (centres undefined)	x	x	52*	x	68*
Cc1nc2ccccc2c(=O)n1CC(=O)N1CCOCC1	i	i	11	-1	x
CCCCC(CC)C(=O)Nc1ccccc1C(=O)NC(C)C (centres undefined)	i	i	x	-1	x
C#CCOCCOCCOCCNc1nc(N2CCN(C(=O)[C@H](CCCCN)n3cc([C@@H](N)CO)nn3)CC2)nc(N2CCN(C(=O)[C@H](CCCCN)n3cc([C@@H](N)CC(C)C)nn3)CC2)n1	x	x	70*	-2	-1
CCOC(=O)c1c(S(=O)(=O)NCC(=O)Nc2cc(C)ccc2OC)c(C)n(C)c1C	i	i	x	2	x
O=C(NCc1nnnn1-c1ccc(F)cc1)c1ccc([N+](=O)[O-])o1	i	i	65*	-2	82*
CCCC(=O)Nc1nc2ccc(NC(=O)c3ccccc3F)cc2s1	i	i	52*	-2	82*
CC(NC(=S)N1CCN(c2ccccc2)CC1)c1ccccc1 (centres undefined)	i	i	-19	-4	x
CC(C)c1cc(=O)n2[nH]c(N)nc2n1	i	i	-4	-1	x
CCC(=O)NCCc1nc2cc(NC(=O)c3ccc(F)cc3)ccc2n1C	i	i	x	-3	x
Cc1ccc2nc(NC(=O)CN(C)S(=O)(=O)c3cccc4nsnc34)sc2c1	i	i	71*	-3	65*
COC(=O)/C=C/c1ccccc1S(=O)(=O)N(Cc1ccccc1)Cc1ccco1	i	i	54*	-7	48*
Cc1cc(C)n(-c2nc3c(c(=O)[nH]c(=O)n3C)n2CC(O)COc2ccc(Cl)cc2Cl)n1 (centres undefined)	i	i	82*	-3	74*
COc1ccc(NC(=O)O[C@@H](C)[C@@H]2CN3CCc4c([nH]c5ccc(-c6ccc(OC)cc6)cc45)[C@@H]3C[C@@H]2N(C)C(=O)Nc2ccc(OC)cc2)cc1	x	x	72*	x	72*
COc1ccc2[nH]c3c(c2c1)CCN1C(=O)C(CC(=O)NC/C=C(\C)CCC=C(C)C)C[C@H](C(=O)N(C(C)C)C(C)C)[C@@]31C (some centres undefined)	x	x	55*	x	55*
O=C(N/N=C/c1cc(Cl)cc([N+](=O)[O-])c1O)C1CC1	i	i	-2	-5	x
c1cc(-c2ccc(N3CCOCC3)cc2)n2cnnc2c1	x	x	5	x	x
O[C@H]1CN(CC2CCCCC2)[C@@H](c2ccc(Cl)cc2)C[C@@H]1n1cc(-c2ccc(F)cc2)nn1	x	x	51*	x	64*
Cc1noc(C)c1CSCc1ccc(Cl)cc1	i	i	x	-2	x
C[C@H](CO)N1C[C@H](C)[C@H](CN(C)S(=O)(=O)c2ccc(Cl)cc2)OCc2ccccc2-c2c(n(C)c3ccccc23)C1=O	x	x	51*	x	80*
COc1ccc(CCNC(=O)CCCn2c(=S)[nH]c3ccsc3c2=O)cc1OC	x	x	5	x	x
SMILES	CHT PAM	CHT inh	TAG inh	MIN6 prolif	H9c2 TAG conf
COc1cc2c(cc1OC)C(C)N(C(=O)c1cc3c(C)cc(C)cc3[nH]1)CC2 (centres undefined)	i	i	54*	-6	59*
O=C(Nc1nc2nc(-c3ccccc3)cc(-c3ccccc3)n2n1)c1ccco1	i	i	64*	-2	31
CCOc1ccc(C2=Nc3ccccc3C(c3ccc(N4CCOCC4)cc3)=NN2)cc1	i	i	73*	-4	53*
COc1ccc2nc3cc([N+](=O)[O-])ccc3c(NNc3ccc([N+](=O)[O-])cc3)c2c1	x	x	50*	x	44*
Clc1cccc(Cl)c1-c1noc(CN2CCOCC2)n1	i	i	-2	0	x
COc1ccccc1C(=O)Nc1ccc2c(c1)n(C)c(=O)n2C	i	i	11	0	x
Cc1cc(C)cc(CC(=O)N2CCC2(C)C(=O)NS(=O)(=O)c2ccc(Cl)s2)c1 (centres undefined)	x	x	75*	x	4
COc1cccc(CNC(=O)CSc2nc(=O)n(Cc3ccncc3)c3c2CCC3)c1	i	i	2	7	x
Cc1cc(C)cc(OCCn2nnc3ccccc32)c1	i	i	1	0	x
Cn1c(=O)n(C)c2cc([N+](=O)[O-])c(N3CCN(S(C)(=O)=O)CC3)cc21	i	i	x	0	x
CCC1CCCCN1CCCNC(=O)c1ccc2c(c1)N(Cc1ccc(F)cc1)C(=O)c1ccccc1S2=O (centres undefined)	i	i	x	-8	x
COc1cc(-c2coc3c(C(=O)NCc4ccc(C(F)(F)F)cc4)cccc23)ccc1O	x	x	54*	x	27
Cc1c(P(=S)(c2ccccc2)c2ccccc2)[n+]2ccccc2n1C/C=C/c1ccccc1	x	x	83*	x	90*
Cn1cc(S(=O)(=O)N2CCN(c3ccccc3)CC2)c(=O)n(C)c1=O	i	i	0	-2	x
N#CCOc1ccccc1/C=N/n1nnnc1N	i	i	6	0	x
Fc1cccc(Nc2nc(-c3ccncc3)nc3ccccc23)c1	i	i	69*	0	63*
NC(=O)N/N=C/c1c(Sc2nnnn2-c2ccccc2)nc2ccccn2c1=O	i	i	52*	-6	64*
O=C(O)c1cccc2c1C(=O)c1ccc(N3CCN(Cc4ccc5c(c4)OCO5)CC3)cc1S2(=O)=O	x	x	3	x	x
Cc1c(NS(=O)(=O)c2cc(C(=O)N(C)Cc3ccccc3)ccc2Cl)c(=O)n(-c2ccccc2)n1C	x	x	-1	-5	x
CN(CC(=O)Nc1ccc(Cl)c(Cl)c1)Cc1nnc(-c2ccc(F)cc2)o1	i	i	-7	-5	x
Cc1cc(NC(=O)c2cc(-c3ccncc3)nc3c(C)cccc23)no1	i	i	64*	-3	66*
COc1ccc(-n2nc(C(=O)NCc3ccco3)c3c4ccccc4n(C)c3c2=O)cc1	i	i	x	1	x
COC(=O)CNC(=O)COC(=O)/C=C/c1cccs1	i	i	-2	-2	x
COc1ccc(-c2ccc3[nH]c4c(c3c2)CCN2C[C@@H]([C@H](C)OC(=O)Nc3cc(Cl)cc(Cl)c3)[C@@H](N(C)C(=O)Nc3cc(Cl)cc(Cl)c3)C[C@@H]42)cc1	x	x	73*	x	84*

Screens deposited in PubChem BioAssay by several laboratories.
